Results reported in PubChem BioAssay.
Records with an inconclusive call do not appear. For some assays here: Results with a measured potency or affinity are listed apart. Active and inactive are the calls of the source.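 The calls were made as follows, unless noted: active = normalized viability below 100% at a tested concentration; inactive = the rest.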

Key:
[1] = antimalarial activity against Dd2 strain (AID 2302;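 active = growth inhibition above 50% at the single 2 µM test dose, taken to imply half-maximal potency below 2 µM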;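 also: 0% = DMSO untreated growth and 100% = chloroquine plus artemisinin killed control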); details: P. falciparum Dd2 in RBCs, LDH growth readout, 72 h; at 2 µM; stronger effect = higher value
[2] = HepG2 cytotoxicity, primary screen, cytotoxicity control for P. falciparum antimalarial project, cell-based, ATP luminescence (AID 2303;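 active = inhibition above 50%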;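 also: 0% = DMSO wells and 100% = digitonin-killed cells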); details: HepG2 viability, 24-48 h, at 10 µM, stronger effect = higher value
[3] = biological target: L-lactate dehydrogenase (Plasmodium falciparum (isolate CDC / Honduras)) (UniProt Q27743); test: PfLDH activity inhibition – cell lysate, 3D7 strain, counter-screen for P. falciparum growth inhibition project (AID 2304; call rule not given here;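 also: 0% = vehicle and 100% = reference inhibitor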); details: P. falciparum 3D7 crude extract, LDH APAD/NBT absorbance; at 2 µM; stronger effect = higher value
[4] = inhibition of 3D7 malaria parasite growth – strain 3D7 (AID 2306; call rule not given here;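 also: 0% = DMSO wells and 100% = chloroquine plus artemisinin control wells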); details: P. falciparum 3D7 erythrocytic growth, LDH absorbance, 72 h; at 2 µM; stronger effect = higher value
[5] = biological target: Calcium-dependent protein kinase 1 (Plasmodium falciparum (isolate 3D7)) (UniProt P62344); test: PfCDPK1 kinase inhibitors, biochemical, TCAMS library (AID 1159585; cut-off not given, nearly all actives have IC50 up to about 0.98 µM;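 also: inhibitors leave more ATP so luminescence rises with inhibition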); details: recombinant PfCDPK1, Kinase-Glo ATP depletion luminescence
[6] = biological target: Plasmodium falciparum protein kinase 6 (PK6, PF3D7_1337100) (UniProt Q8IDW1); test: PfPK6 kinase inhibitors, biochemical, TCAMS library (AID 1159586; call rule not given here); details: recombinant PfPK6, Kinase-Glo ATP depletion luminescence
[7] = biological target: Protein kinase 7 (PK7), Plasmodium falciparum 3D7 (PF3D7_0213400) (UniProt Q7YTF7); test: inhibition of Plasmodium PK7 catalytic activity – biochemical, TCAMS antimalarial set, Kinase-Glo luminescence (AID 1159587; call rule not given here); details: recombinant PfPK7, Kinase-Glo ATP depletion luminescence
[8] = biological target: Calcium-dependent protein kinase 4 (Plasmodium falciparum (isolate 3D7)) (UniProt Q8IBS5); test: PfCDPK4 kinase inhibitors, biochemical, TCAMS library (AID 1159588; cut-off not given, nearly all actives have IC50 up to about 0.91 µM); details: recombinant PfCDPK4, Kinase-Glo ATP depletion luminescence
[9] = growth inhibition of DIPG glioma cells, dose response, cell-based, SU-DIPG-XVII, MIPE5.0, CellTiter-Glo, qHTS (AID 1347060; cut-off not given, nearly all actives have AC50 up to about 26 µM;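 also: cells exposed to compound for 48 hours before viability readout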); details: SU-DIPG-XVII viability, CellTiter-Glo ATP luminescence
[10] = growth inhibition of DIPG glioma cells, dose response, cell-based, SU-DIPG-IV, MIPE4.0, CellTiter-Glo, qHTS (AID 1347063; cut-off not given, nearly all actives have AC50 up to about 30 µM;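 also: compound exposure lasted 48 hours before the viability readout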); details: SU-DIPG-IV viability, CellTiter-Glo ATP luminescence
[11] = growth inhibition of DIPG glioma cells, dose response, cell-based, SU-DIPG-XIII, MIPE5.0, CellTiter-Glo, qHTS (AID 1347064; cut-off not given, nearly all actives have AC50 up to about 23 µM;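 also: cells exposed to compound for 48 hours before the viability read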); details: SU-DIPG-XIII viability, CellTiter-Glo ATP luminescence
[12] = viability loss in pontine glioma line – cell-based, SU-DIPG-XXV, MIPE5.0, CellTiter-Glo, qHTS, dose response (AID 1347065; cut-off not given, nearly all actives have AC50 up to about 26 µM;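 also: cells exposed to compound for 48 hours before ATP readout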); details: CellTiter-Glo ATP luminescence
[13] = SU-DIPG-VI glioma cell viability, MIPE4.0 library, CellTiter-Glo luminescence, qHTS (AID 1347066; cut-off not given, nearly all actives have AC50 up to about 30 µM;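 also: cells exposed to compound for 48 hours before readout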); details: CellTiter-Glo ATP luminescence
[14] = JHH-DIPG-1 glioma cell viability, MIPE5.0 library, CellTiter-Glo luminescence, qHTS (AID 1347067; cut-off not given, nearly all actives have AC50 up to about 26 µM;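 also: cells exposed to compound for 48 hours before readout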); details: JHH-DIPG-1 glioma viability, CellTiter-Glo ATP luminescence
[15] = sensitizers of A549 cells to miR-34 induction, primary screen, imaging, A549 dox-inducible miR-34, nuclei and caspase counts (AID 1347080;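 active = compounds whose cell count with miR-34 switched on is under 0.7 times the count with it off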); details: A549 miR-34 inducible, Hoechst nuclei count, 48 h
[16] = modifiers of HSF1 nuclear foci, imaging, Selleck Cancer Library (AID 1347162; in the data active = plate-normalised HSF1 focus index below about 0.46); details: human cells, at 10 µM; SSMD: measured here: HSF1 foci SSMD mean; cell count: measured here: cell number; plate-normalised HSF1 focus index: stronger effect = lower value
[17] = survival rescue of mitochondrial mutant cells in low glucose, primary screen, MELAS cybrids, Rieske KO mouse fibroblasts, CellTiter-Glo (AID 1508586;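 active = mean z-score across replicates of 1.96 or higher in either the MELAS or the Rieske mutant cell line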;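 also: z relative to plate mean and SD of compound and empty wells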)
[18] = ovarian cancer cell viability with rucaparib, profiling panel, oncology-focused library, rucaparib conditional (AID 1508598); details: patient-derived ovarian cancer cells, CellTiter-Glo viability, 144 h, stronger effect = lower value

Plasmodium falciparum protein kinase 6 (PK6, PF3D7_1337100), sequence (Q8IDW1 1-305): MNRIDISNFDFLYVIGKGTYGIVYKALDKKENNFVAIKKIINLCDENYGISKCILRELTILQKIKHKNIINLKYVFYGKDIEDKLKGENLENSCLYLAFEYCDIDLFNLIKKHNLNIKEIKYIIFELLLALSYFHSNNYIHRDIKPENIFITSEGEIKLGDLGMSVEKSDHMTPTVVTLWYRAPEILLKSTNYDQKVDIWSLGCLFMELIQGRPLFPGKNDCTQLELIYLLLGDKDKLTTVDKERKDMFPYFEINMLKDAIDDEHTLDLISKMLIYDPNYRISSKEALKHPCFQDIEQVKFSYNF
L-lactate dehydrogenase (Plasmodium falciparum (isolate CDC / Honduras)), sequence (Q27743 whole entry, looked up): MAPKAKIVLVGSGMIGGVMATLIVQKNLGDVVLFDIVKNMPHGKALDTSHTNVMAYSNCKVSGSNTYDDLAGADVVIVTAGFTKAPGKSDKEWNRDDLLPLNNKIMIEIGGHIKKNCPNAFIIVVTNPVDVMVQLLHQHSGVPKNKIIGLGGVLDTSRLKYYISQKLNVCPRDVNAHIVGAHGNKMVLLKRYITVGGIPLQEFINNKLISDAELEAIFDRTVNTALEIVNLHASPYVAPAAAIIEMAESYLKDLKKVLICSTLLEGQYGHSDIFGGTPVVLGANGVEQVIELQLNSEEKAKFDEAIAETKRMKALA
Protein kinase 7 (PK7), Plasmodium falciparum 3D7 (PF3D7_0213400), sequence (Q7YTF7 1-343): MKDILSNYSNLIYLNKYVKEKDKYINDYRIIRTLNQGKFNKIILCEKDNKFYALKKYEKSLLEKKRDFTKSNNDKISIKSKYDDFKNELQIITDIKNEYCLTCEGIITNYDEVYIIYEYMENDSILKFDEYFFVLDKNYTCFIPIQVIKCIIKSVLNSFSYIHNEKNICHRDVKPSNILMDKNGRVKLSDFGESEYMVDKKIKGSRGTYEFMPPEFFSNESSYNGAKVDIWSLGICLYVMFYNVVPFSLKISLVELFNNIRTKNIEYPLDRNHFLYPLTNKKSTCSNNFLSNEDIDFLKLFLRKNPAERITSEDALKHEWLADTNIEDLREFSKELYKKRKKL
Calcium-dependent protein kinase 4 (Plasmodium falciparum (isolate 3D7)), sequence (Q8IBS5 whole entry, looked up): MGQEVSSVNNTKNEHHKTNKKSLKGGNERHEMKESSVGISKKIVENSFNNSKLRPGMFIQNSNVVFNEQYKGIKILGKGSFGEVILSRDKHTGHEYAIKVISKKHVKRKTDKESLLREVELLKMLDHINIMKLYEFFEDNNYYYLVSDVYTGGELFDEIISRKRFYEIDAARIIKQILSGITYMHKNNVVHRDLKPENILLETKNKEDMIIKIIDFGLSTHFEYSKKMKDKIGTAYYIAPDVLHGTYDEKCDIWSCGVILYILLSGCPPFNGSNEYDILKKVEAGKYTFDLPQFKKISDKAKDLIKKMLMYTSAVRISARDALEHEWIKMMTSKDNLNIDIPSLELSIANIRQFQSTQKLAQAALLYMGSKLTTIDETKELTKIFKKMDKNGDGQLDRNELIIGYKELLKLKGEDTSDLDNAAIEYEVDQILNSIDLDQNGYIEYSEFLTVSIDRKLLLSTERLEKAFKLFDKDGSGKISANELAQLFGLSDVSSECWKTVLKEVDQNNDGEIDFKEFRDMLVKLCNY
Calcium-dependent protein kinase 1 (Plasmodium falciparum (isolate 3D7)), sequence (P62344 whole entry, looked up): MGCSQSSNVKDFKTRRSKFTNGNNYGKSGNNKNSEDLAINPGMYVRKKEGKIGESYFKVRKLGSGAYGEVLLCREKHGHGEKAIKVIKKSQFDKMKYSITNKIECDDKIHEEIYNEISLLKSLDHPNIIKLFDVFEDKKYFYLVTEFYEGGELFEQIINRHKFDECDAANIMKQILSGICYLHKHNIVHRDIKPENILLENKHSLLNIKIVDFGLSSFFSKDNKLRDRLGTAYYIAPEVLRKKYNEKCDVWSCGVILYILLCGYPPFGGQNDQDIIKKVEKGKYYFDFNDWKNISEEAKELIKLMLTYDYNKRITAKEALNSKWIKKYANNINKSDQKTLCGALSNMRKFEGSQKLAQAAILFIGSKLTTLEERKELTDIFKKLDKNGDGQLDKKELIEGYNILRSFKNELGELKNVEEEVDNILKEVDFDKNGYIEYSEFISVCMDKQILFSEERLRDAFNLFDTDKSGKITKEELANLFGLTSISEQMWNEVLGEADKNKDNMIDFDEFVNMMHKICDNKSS

COc1ccc(-c2cccc(NC(=O)c3ccc(F)cc3)c2)cc1CNC(C)C
inactive: growth inhibition [1] 9% | inhibition [2] 32% | inhibition [3] 1% | outcome [5] | outcome [6] | outcome [7] | outcome [8]
active: growth inhibition [4] 83%

FC(F)c1nc2ccccc2n1-c1nc(N2CCOCC2)nc(N2CCOCC2)n1
6850: cell count [16]
inactive: inhibition [2] 47% | inhibition [3] -2% | outcome [5] | outcome [6] | outcome [7] | outcome [8] | fold change ([15]; stronger effect = lower value, cell number ratio, induced over uninduced) 0.814 | plate-normalised HSF1 focus index [16] 0.994 | viability ([18]; at 0.000305 µM, OCI-C5x cells, with rucaparib 10 µM, 100% = cells with rucaparib alone) 125% | viability ([18]; at 0.000305 µM, OCI-C5x cells, without rucaparib) 124% | viability ([18]; at 0.00122 µM, OCI-C5x cells, without rucaparib) 119% | viability ([18]; at 0.00488 µM, OCI-C5x cells, with rucaparib 10 µM, 100% = cells with rucaparib alone) 115% | viability ([18]; at 0.00488 µM, OCI-C5x cells, without rucaparib) 120% | viability ([18]; at 0.0195 µM, OCI-C5x cells, with rucaparib 10 µM, 100% = cells with rucaparib alone) 122% | viability ([18]; at 0.0195 µM, OCI-C5x cells, without rucaparib) 116% | viability ([18]; at 0.0781 µM, OCI-C5x cells, with rucaparib 10 µM, 100% = cells with rucaparib alone) 126% | viability ([18]; at 0.0781 µM, OCI-C5x cells, without rucaparib) 117% | viability ([18]; at 0.313 µM, OCI-C5x cells, with rucaparib 10 µM, 100% = cells with rucaparib alone) 128% | viability ([18]; at 0.313 µM, OCI-C5x cells, without rucaparib) 111% | viability ([18]; at 1.25 µM, OCI-C5x cells, with rucaparib 10 µM, 100% = cells with rucaparib alone) 107% | viability ([18]; at 1.25 µM, OCI-C5x cells, without rucaparib) 126%
2350: cell count ([15]; measured here: total cells without miR-34 induction)
1920: cell count ([15]; measured here: total cells with miR-34 induction, stronger effect = lower value)
-0.274: SSMD [16]
0.918: fold change ([15]; measured here: relative caspase fold change +Dox/-Dox)
active: growth inhibition [1] 99% | growth inhibition [4] 99% | AC50 [9] 742 nM | AC50 [10] 235 nM | AC50 [11] 833 nM | AC50 [12] 417 nM | AC50 [13] 3320 nM | AC50 [14] 2950 nM | z-score ([17]; MELAS cybrid survival, CellTiter-Glo 48 h, stronger effect = higher value) 2.99 | viability ([18]; at 0.000305 µM, OCI-P5x cells, with rucaparib 20 µM, 100% = cells with rucaparib alone) 88.5% | viability ([18]; at 0.000305 µM, OCI-P5x cells, without rucaparib) 82.7% | viability ([18]; at 0.00122 µM, OCI-P5x cells, with rucaparib 20 µM, 100% = cells with rucaparib alone) 75.5% | viability ([18]; at 0.00122 µM, OCI-P5x cells, without rucaparib) 34.1% | viability ([18]; at 0.00488 µM, OCI-P5x cells, with rucaparib 20 µM, 100% = cells with rucaparib alone) 93.4% | viability ([18]; at 0.00488 µM, OCI-P5x cells, without rucaparib) 97.4% | viability ([18]; at 0.0195 µM, OCI-P5x cells, with rucaparib 20 µM, 100% = cells with rucaparib alone) 94.1% | viability ([18]; at 0.0195 µM, OCI-P5x cells, without rucaparib) 90.9% | viability ([18]; at 0.0781 µM, OCI-P5x cells, with rucaparib 20 µM, 100% = cells with rucaparib alone) 89.9% | viability ([18]; at 0.0781 µM, OCI-P5x cells, without rucaparib) 93% | viability ([18]; at 0.313 µM, OCI-P5x cells, with rucaparib 20 µM, 100% = cells with rucaparib alone) 88.2% | viability ([18]; at 0.313 µM, OCI-P5x cells, without rucaparib) 84.5% | viability ([18]; at 1.25 µM, OCI-P5x cells, with rucaparib 20 µM, 100% = cells with rucaparib alone) 42% | viability ([18]; at 1.25 µM, OCI-P5x cells, without rucaparib) 62.9% | viability ([18]; at 5 µM, OCI-C5x cells, with rucaparib 10 µM, 100% = cells with rucaparib alone) 25.2% | viability ([18]; at 5 µM, OCI-C5x cells, without rucaparib) 45.8% | viability ([18]; at 5 µM, OCI-P5x cells, with rucaparib 20 µM, 100% = cells with rucaparib alone) 8.53% | viability ([18]; at 5 µM, OCI-P5x cells, without rucaparib) 15.4%
-0.193: z-score ([17]; Rieske KO mouse fibroblast survival, CellTiter-Glo 72 h)

CCCCCCNc1c2ccccc2nc2ccccc12
inactive: growth inhibition [1] 32% | inhibition [2] 24% | inhibition [3] -3% | outcome [5] | outcome [6] | outcome [7] | outcome [8]
active: growth inhibition [4] 97%

N#Cc1cccc(NC(=O)Nc2ccc(-c3cccc(-c4nc5ccc(F)cc5[nH]4)c3)cc2)c1
inactive: inhibition [3] 4% | outcome [5] | outcome [6] | outcome [7] | outcome [8]
active: growth inhibition [1] 100% | inhibition [2] 64% | growth inhibition [4] 102%

COc1ccc(C2C(C(=O)Nc3ccccc3)=C(C)Nc3c(C(=O)Nc4ccccc4)cnn32)cc1 (stereo unspecified)
inactive: inhibition [2] 13% | inhibition [3] -1% | outcome [5] | outcome [6] | outcome [7] | outcome [8]
active: growth inhibition [1] 66% | growth inhibition [4] 85%
